Among the data in PubChem BioAssay AID932 (The Scripps Research Institute Molecular Screening Center, 2007) are activation (% of control) values, retold here.

The whole screen tested about 200,000 compounds, of which about 5,100 (2.5%) were called active. This is one part of a sample in which actives are shown more often than they occur. A number with no mark means an inactive call.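 Rule for the calls: active = activation above the screen-wide mean activation plus 3 SD (cut at about 130% in these data); inactive = the rest.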

A short description of the assay: potentiators of IFN-gamma driven STAT1 reporter – cell-based, HTS, luciferase reporter, primary screen (AID 932).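 Note: raw ratio to IFN-gamma control signal so 100% means no change and 0% no light.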 The conditions noted are these: NIH 3T3 STAT1-luciferase reporter, luminescence, at 5.5 µM, active compounds read high, 100% = IFN-gamma alone, no compound. A general note: A reporter such as luciferase makes a cellular process visible.
Turning to `COc1ccccc1Oc1nc(-c2cccnc2)nc2ccccc12`, the activation (% of control) was 102%.
For `O=C(Nc1cccc(C(F)(F)F)c1)c1cnccn1`, the activation (% of control) was 110%.
In the case of `Cc1cc(/C=N/NC(=O)c2cccnc2)c(C)n1CC(C)C` it was 139% (active); in that of `CCOC(=O)c1ccc2c(c1)nc(SCC(=O)NC(C)C)n2CC`, 103%; in that of `O=C(Cn1c(-c2ccccn2)nc2ccccc21)NCCN1CCOCC1`, 101%.
Take `CCOC(=O)N1CCN(c2cc(C)c([N+](=O)[O-])cc2F)CC1`: the activation (% of control) was 77.6%.
The same measure for `COc1cc(C(=O)NCc2ccc3c(c2)cc(C)n3C)cc(OC)c1OC`: 89.2%.
The same measure for `COCCN(CCOC)C(=S)Nc1ccccc1Cl`: 91.7%; for `COc1ccc(C(=O)COC(=O)c2ccc3ccccc3n2)cc1`: 103%; for `CC(C)C(c1nnnn1C(C)(C)C)N1CCN(Cc2cccnc2)CC1` (configuration not stated): 98.8%.
In the case of `COc1ccc(Cc2nnc(NC(=O)c3cc(OC)c(OC)c(OC)c3)s2)cc1OC` it was 89.1%; in that of `O=C(c1cccc(C(=O)N2CCc3ccccc32)n1)N1CCc2ccccc21`, 95.1%.
For the compound `O=C(NCc1ccc2c(c1)OCO2)c1ccc(Cl)s1`, the activation (% of control) is 99.1%.
In the case of `Cc1ccsc1/C=C1\SC(N2CCOCC2)=NC1=O` it was 127%; in that of `CC(=O)Nc1ccc(-c2csc(NC(=O)Nc3ccccc3)n2)cc1`, 95.7%; in that of `CCOC(=O)/C=c1\s/c(=C\c2ccc(C#N)cc2)c(=O)n1CC(=O)Nc1cccc(C)c1C`, 102%.
The same measure for `CN(C)c1ccnc2sc(C(=O)c3ccccc3)c(N)c12`: 153% (active).
As for `O=C(CCc1nc2ccccc2c(=O)[nH]1)OCC(=O)c1cccc(Cl)c1`, the activation (% of control) is 93.7%.
The same measure for `CN(C)c1ccc(C=NCCc2ccc(S(N)(=O)=O)cc2)cc1`: 101%; for `O=C(Nc1ccc2c(c1)OCCO2)C1CCCN(c2ncccn2)C1` (configuration not stated): 143% (active).
The same measure for `CN(c1ccc(C(=O)NCc2ccccn2)cc1)S(C)(=O)=O`: 106%; for `O=C(NCCc1c[nH]c2ccccc12)c1cc2ccccc2oc1=O`: 143% (active); for `Cc1cccc(-n2c(C)cc(/C=N\NC(=O)c3cccs3)c2C)c1`: 140% (active).
In the case of `Cn1c(=NC(=O)C2CC2)sc2cc(F)cc(F)c21` it was 108%; in that of `CCOc1cc(/C=C(/C#N)c2ccc(Cl)cc2)cc(Cl)c1OCC(=O)O`, 56.1%.
In the case of `CN(C(=O)COc1ncnc2c1cnn2-c1ccccc1)C1CCCCC1`, the activation (% of control) is 94.4%.
In the case of `COc1cc(OC)c(C(=O)OCC(=O)N2CC(=O)Nc3ccccc32)cc1OC` it was 97%; in that of `CCNC(=O)NNC(=O)C1CC(c2cccs2)=NO1` (configuration not stated), 100%; in that of `Cc1cccc(/C(N)=N/OC(=O)c2ccccc2Cl)c1`, 138% (active).
The same measure for `Cc1ccc(-c2nn(-c3ccccc3)cc2C(=O)Nc2cccc(S(=O)(=O)N3CCOCC3)c2)cc1`: 102%; for `CCOC(=O)c1ccc(NC2Nc3cc(C)nn3S2)cc1` (configuration not stated): 102%.
In the case of `COc1ccc(-c2cc(C(=O)NCCCn3ccnc3)no2)cc1` it was 110%.
For the compound `OC(c1nnc(-c2ccccc2)o1)c1cccs1` (configuration not stated), the activation (% of control) was 117%.
In the case of `O=C(NC(=S)Nc1cccc(-c2ccc(CO)o2)c1)c1cccs1` it was 93.4%; in that of `COc1ccc(-c2nc3n(c2Br)CCC3)cc1`, 131% (active).
In the case of `O=c1c(Cl)c(NC2CC2)cnn1-c1ccccc1` it was 108%.
For the compound `CCN(CC(=O)NCc1cccs1)S(=O)(=O)c1ccc(NC(C)=O)cc1`, the activation (% of control) is 104%.
The same measure for `C=CCNc1cnn(-c2ccc(C)cc2)c(=O)c1Cl`: 134% (active); for `O=C(N1CCCC1)C12CC3CC(C1)CC(C(=O)N1CCCC1)(C3)C2`: 99.8%; for `O=C(OCc1ccccc1F)c1ccc2c(c1)OCCO2`: 139% (active).
`CS(=O)(=O)n1nc(-c2ccco2)nc1N`: the activation (% of control) was 105%.
In the case of `O=c1oc2ccccc2cc1-c1csc(Nc2ccc(O)cc2)n1` it was 117%.
The same measure for `CCCNC(=O)c1c(Cl)cnn1-c1ccc(C)cc1`: 142% (active); for `CC(C)C(O)C1CCN(Cc2nc(Cc3ccccc3Cl)no2)CC1` (configuration not stated): 105%; for `O=C(/C=C/c1ccc(Cl)cc1)Nc1ccc(S(=O)(=O)Nc2ncccn2)cc1`: 107%.
In the case of `CCOC(=O)C1(CCOc2ccccc2)CCN(C(=O)c2cncs2)CC1` it was 99.2%.
Take `O=C(CSc1ccc(-c2cccs2)nn1)Nc1ccccc1F`: the activation (% of control) is 104%.
In the case of `COc1ccc(C(=O)Nc2nc(-c3ccc(S(=O)(=O)N4CCOCC4)cc3)cs2)cc1` it was 85.1%; in that of `O=C(CN1C(=O)c2cccc3cccc(c23)C1=O)N1CCCCC1`, 89.3%; in that of `O=S(=O)(c1cccc(C(F)(F)F)c1)N1CCN(c2cnccn2)CC1`, 108%.
The same measure for `Cc1noc(C)c1/C=N/Nc1ccc2ccccc2n1`: 157% (active).
In the case of `COc1nc(-c2ccc(Cl)cc2)ccc1-c1noc(-c2cccs2)n1` it was 108%; in that of `O=C(Nc1ccn(Cc2ccccc2)n1)c1n[nH]c([N+](=O)[O-])c1Cl`, 121%; in that of `Cc1cc(NC(=O)Nc2ccccc2[N+](=O)[O-])no1`, 114%.
As to `CN(C)Cc1ccc(F)cc1Sc1cc(Cl)ccc1Cl`, the activation (% of control) was 98.7%.
Turning to `Cc1ccc(NCc2n[nH]c(=S)n2-c2ccccc2)cc1Cl`, the activation (% of control) is 114%.
In the case of `COC(=O)CSc1nc(C)c2ccc(OC)cc2n1`, the activation (% of control) was 108%.
Take `COc1ccc(/C=N/NC(=O)CNC(=O)c2ccc(S(=O)(=O)N3CCCC3)cc2)c(OC)c1`: the activation (% of control) was 99.5%.
In the case of `CCc1cc2c(=O)c(-c3ccc(F)cc3)c(C(F)(F)F)oc2cc1OCC(=O)O` it was 97.7%; in that of `CCC(=O)Nc1c(C)n[nH]c1C`, 102%.
In the case of `CCOC(=O)CNC(=O)c1nn(-c2cccc(OC)c2)c(=O)c2ccccc12` it was 130% (active); in that of `O=C(O)CC1S/C(=N\N=C/c2ccccc2O)N(c2ccc(O)cc2)C1=O` (configuration not stated), 102%.
